The text below walks through data of PubChem BioAssay (NCATS).

A number with no mark means an inactive call. Records with an inconclusive call do not appear. Activity calls are given as the source filed them. The call rests on the fitted dose curve; in most records, active means well fitted curve in the direction sought with a large enough effect; inconclusive means small, poorly fitted or top-dose-only effect, or another doubt; inactive means no such curve, though single readings can be large; an effect the other way counts as inactive or inconclusive.

A short description of assay [1]: HepG2 viability counterscreen (readout 2: ATP content) against the NCATS DSHEA and TCM libraries (AID 1794840).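 Further: HepG2 cells exposed to substances for about 24 h; 0% is about no effect.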 The gist of the method:
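Readout 1: cellular protease activity, GF-AFC substrate (25 uM final, 30 min, fluorescence 380/510 nm). Readout 2: ATP content by CellTiter-Glo luminescence after 30 min at RT. Both follow ~24 h exposure of HepG2 cells (1,000/well) to substances.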
(The purpose of a counterscreen is to sort out artefacts and off-target activity.)

Assay [2] deals with Glutathione peroxidase 1 (Homo sapiens) (UniProt P07203). Briefly: Primary qHTS Assay for Inhibitors of Recombinant Selenoprotein Glutathione Peroxidase 1 (GPX1) (AID 1845191). Further: nearly all actives have a fitted effect of over 65% in size. The gist of the method:
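NADPH consumption tracked by fluorescence at 340/450 nm between t=0 and t=15 min, room temperature. Final mix: 10 nM GPX1, 100 nM glutathione reductase, 1 mM GSH, 0.5 mM NADPH, 0.5 mM cumene hydroperoxide, 0.01% BSA; 30 min compound–enzyme preincubation.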
A general note: In qHTS, concentration-response curves come from the screen itself.

For assay [3], the target named is Phospholipid hydroperoxide glutathione peroxidase GPX4 (Homo sapiens) (UniProt P36969). As to the kind of experiment: Primary qHTS Assay for Inhibitors of Recombinant Selenoprotein Glutathione Peroxidase 4 (GPX4) (AID 1845192). Further: potency means the concentration at half of the fitted maximal effect; nearly all actives have a fitted effect of over 65% in size. The gist of the method: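 NADPH consumption followed by fluorescence at 340/450 nm, t=0 and after 15 min at room temperature. Reaction started with cumene hydroperoxide (0.5 mM final) after 30 min compound–GPX4 preincubation; final 200 nM GPX4, 100 nM GR, 1 mM GSH, 0.5 mM NADPH.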
Phospholipid hydroperoxide glutathione peroxidase GPX4 (Homo sapiens), sequence (P36969 whole entry, looked up): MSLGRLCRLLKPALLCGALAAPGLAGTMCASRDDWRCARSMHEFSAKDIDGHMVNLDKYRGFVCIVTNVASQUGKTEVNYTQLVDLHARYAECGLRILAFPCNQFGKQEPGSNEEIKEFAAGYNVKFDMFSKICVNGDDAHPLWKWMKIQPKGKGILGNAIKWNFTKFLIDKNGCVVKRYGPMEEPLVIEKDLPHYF

For assay [4], the target named is Cytochrome P450 2D6 (Homo sapiens) (UniProt P10635). As to the kind of experiment: qHTS for inhibitors of CYP2D6 against the NCATS DSHEA and TCM libraries (AID 1919972). Further: on the % scale 0 is the no-effect control and ±100 the full control effect. The gist of the method:
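qHTS, concentration–response format with most substances from 19.5 nM. CYP2D6 + pro-luciferin substrate, 15 min with compound, then 1x NADPH regen, 30–45 min RT dark. Glo detection 30 min, luminescence. Quinidine control.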

Assay [5] deals with Cytochrome P450 2C9 (Homo sapiens) (UniProt P11712). Briefly: qHTS for inhibitors of CYP2C9 against the NCATS DSHEA and TCM libraries (AID 1919973). Further: potency means the concentration at half of the fitted maximal effect. The gist of the method:
(§1)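 Isoform-specific enzyme and substrate levels; enzyme-free wells as background. Reaction: 1x NADPH regenerating system, 30-45 min, room temperature, shielded from light; luminescent detection reagent added, 30 min.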

Assay [6] deals with Cytochrome P450 2C19 (Homo sapiens) (UniProt P33261). Briefly: qHTS for inhibitors of CYP2C19 against the NCATS DSHEA and TCM libraries (AID 1919974).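 Further: luminescence from luciferin released by CYP2C19 oxidation of a pro-luciferin substrate.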 Further: potency means the concentration at half of the fitted maximal effect. The gist of the method:
as §1

Assay [7] can be described thus: KB-3-1 P-gp reporter qHTS against the NCATS DSHEA and TCM libraries (AID 1919975). Further: 0% is about no effect. The gist of the method: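 Cell viability by CellTiter-Glo luminescence following ~72 h compound exposure (concentration-response). Uses parental, non-P-gp-overexpressing KB-3-1 line, 500 cells/well in DMEM/10% FBS, attached ~4 h before dosing.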
The nature of assay [8]: qHTS Counterscreen for compound interference against the NCATS DSHEA and TCM libraries (AID 1919978).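 Further: compounds preincubated with 1 µM D-luciferin or buffer before detection reagent; % of control where 0% means no effect.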 The conditions noted are these: firefly luciferase detection reagent interference, luminescence. The gist of the method:
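With 1 uM D-luciferin or phosphate buffer only, compounds at final 19.5 nM–39.8 uM were incubated for 15 min at room temperature. Luciferase detection reagent was then added, and luminescence was measured after a further 30 min at room temperature.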

Assay [9] has as its target Nuclear receptor subfamily 1 group I member 2 (Homo sapiens) (UniProt O75469). Briefly: Dual reporter qHTS for agonist of Pregnane X Receptor (hPXR) against the NCATS DSHEA and TCM libraries: Luminescence readout (AID 1920059). Further: 0% is about no effect. The gist of the method:
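Luminescent PXR reporter read (ONE-Glo) after a CellTiter-Fluor viability read, following 24 h, 37C treatment of HepG2 cells stably carrying hPXR-Luc.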

Assay [10] shares this target. Briefly: Dual reporter qHTS for antagonist of Pregnane X Receptor (hPXR) against the NCATS DSHEA and TCM libraries: Luminescence Readout (AID 1920060).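 Further: HepG2 cells carrying hPXR luciferase reporter stimulated with rifampicin at 2 µM; 0% is about no effect.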 The gist of the method:
(§2)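 Antagonist mode: rifampicin 2 uM final co-added with compounds to hPXR-LucHepG2 cells for 24 h at 37C. Viability by CellTiter-Fluor, Ex/Em 405/540 nm, 1 h; reporter by ONE-Glo luminescence.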

The nature of assay [11]: Dual reporter qHTS for antagonist of Pregnane X Receptor (hPXR) against the NCATS DSHEA and TCM libraries: Fluorescence Readout (AID 1920061). Further: 0% is about no effect. The gist of the method: as §2
In assay [12] the target is Cytochrome P450 3A4 (Homo sapiens) (UniProt P08684). As to the kind of experiment: qHTS for inhibitors of CYP3A4 against the NCATS DSHEA and TCM libraries (AID 1919971).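 Further: on the % scale 0 is the no-effect control and ±100 the full control effect; inhibition lowers luminescence from luciferin made by CYP3A4.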 The gist of the method:
as §1

The target in assay [13] is Cytochrome P450 1A2 (Homo sapiens) (UniProt P05177). As to the kind of experiment: qHTS for inhibitors of CYPIA2 against the NCATS DSHEA and TCM libraries (AID 1919976).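 Further: light from luciferin formed by CYP1A2 from a pro-luciferin substrate; series mostly up to about 37 µM; on the % scale 0 is the no-effect control and ±100 the full control effect.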 The gist of the method: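 Furafylline served as the plate control. Compounds met CYP1A2 and pro-luciferin substrate 15 min before NADPH regeneration solution (1x) was added; after 30-45 min at RT, P450-Glo reagent was added for 30 min and luminescence was measured.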
Cytochrome P450 1A2 (Homo sapiens), sequence (P05177 whole entry, looked up): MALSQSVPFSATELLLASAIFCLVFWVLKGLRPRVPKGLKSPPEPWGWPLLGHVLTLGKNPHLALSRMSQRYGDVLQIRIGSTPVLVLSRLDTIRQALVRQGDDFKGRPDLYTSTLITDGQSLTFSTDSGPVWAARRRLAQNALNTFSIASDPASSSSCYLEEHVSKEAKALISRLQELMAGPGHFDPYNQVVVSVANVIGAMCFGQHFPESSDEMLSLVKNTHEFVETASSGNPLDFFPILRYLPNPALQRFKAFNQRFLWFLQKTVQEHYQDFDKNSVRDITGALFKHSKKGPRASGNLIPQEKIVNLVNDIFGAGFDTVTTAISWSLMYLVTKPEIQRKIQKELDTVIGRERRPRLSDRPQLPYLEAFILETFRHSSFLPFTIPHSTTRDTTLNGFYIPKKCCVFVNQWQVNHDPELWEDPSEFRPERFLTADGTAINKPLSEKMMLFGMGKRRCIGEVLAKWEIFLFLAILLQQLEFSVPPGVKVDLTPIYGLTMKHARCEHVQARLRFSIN

Assay [14] can be described thus: Dual reporter qHTS for agonist of Pregnane X Receptor (hPXR) against the NCATS DSHEA and TCM libraries: Fluorescence readout (AID 1920058). Further: 0% is about no effect. The gist of the method: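 In this qHTS counter-read, reporter-bearing HepG2 cells in charcoal-stripped serum received substances for approximately 24 h before viability was assessed fluorometrically with CellTiter-Fluor.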

Nuclear receptor subfamily 1 group I member 2 (Homo sapiens), sequence (O75469 whole entry, looked up): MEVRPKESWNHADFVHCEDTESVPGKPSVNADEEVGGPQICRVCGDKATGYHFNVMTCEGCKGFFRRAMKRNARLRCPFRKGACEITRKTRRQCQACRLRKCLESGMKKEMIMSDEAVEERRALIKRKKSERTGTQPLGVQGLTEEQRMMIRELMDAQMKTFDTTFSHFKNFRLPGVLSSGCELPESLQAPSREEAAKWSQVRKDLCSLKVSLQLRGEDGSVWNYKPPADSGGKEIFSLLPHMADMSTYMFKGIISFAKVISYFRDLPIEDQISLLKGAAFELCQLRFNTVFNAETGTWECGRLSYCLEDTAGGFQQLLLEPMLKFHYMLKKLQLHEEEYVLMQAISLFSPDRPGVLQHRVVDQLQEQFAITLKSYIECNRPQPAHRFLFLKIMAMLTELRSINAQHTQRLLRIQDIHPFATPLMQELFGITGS
Glutathione peroxidase 1 (Homo sapiens), sequence (P07203 whole entry, looked up): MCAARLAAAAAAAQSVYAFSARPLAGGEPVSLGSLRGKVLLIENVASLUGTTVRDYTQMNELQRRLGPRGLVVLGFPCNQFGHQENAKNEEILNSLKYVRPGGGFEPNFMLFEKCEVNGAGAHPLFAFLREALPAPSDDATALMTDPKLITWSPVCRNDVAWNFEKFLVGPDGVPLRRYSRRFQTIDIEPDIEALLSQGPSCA
Cytochrome P450 2C19 (Homo sapiens), sequence (P33261 whole entry, looked up): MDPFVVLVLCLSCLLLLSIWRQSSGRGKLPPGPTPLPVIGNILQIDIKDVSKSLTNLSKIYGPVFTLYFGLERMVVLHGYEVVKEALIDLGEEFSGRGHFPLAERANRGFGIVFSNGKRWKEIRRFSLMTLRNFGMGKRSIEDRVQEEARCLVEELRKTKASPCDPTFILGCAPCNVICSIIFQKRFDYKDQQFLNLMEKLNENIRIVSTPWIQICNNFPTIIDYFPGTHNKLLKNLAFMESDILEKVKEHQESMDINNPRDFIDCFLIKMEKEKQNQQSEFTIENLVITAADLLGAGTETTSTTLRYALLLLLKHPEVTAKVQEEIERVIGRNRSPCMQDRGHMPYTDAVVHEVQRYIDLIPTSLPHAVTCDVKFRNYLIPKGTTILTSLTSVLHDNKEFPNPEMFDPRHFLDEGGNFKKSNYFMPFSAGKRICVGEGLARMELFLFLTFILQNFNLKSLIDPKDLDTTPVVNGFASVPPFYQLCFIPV
Cytochrome P450 2C9 (Homo sapiens), sequence (P11712 whole entry, looked up, canonical isoform): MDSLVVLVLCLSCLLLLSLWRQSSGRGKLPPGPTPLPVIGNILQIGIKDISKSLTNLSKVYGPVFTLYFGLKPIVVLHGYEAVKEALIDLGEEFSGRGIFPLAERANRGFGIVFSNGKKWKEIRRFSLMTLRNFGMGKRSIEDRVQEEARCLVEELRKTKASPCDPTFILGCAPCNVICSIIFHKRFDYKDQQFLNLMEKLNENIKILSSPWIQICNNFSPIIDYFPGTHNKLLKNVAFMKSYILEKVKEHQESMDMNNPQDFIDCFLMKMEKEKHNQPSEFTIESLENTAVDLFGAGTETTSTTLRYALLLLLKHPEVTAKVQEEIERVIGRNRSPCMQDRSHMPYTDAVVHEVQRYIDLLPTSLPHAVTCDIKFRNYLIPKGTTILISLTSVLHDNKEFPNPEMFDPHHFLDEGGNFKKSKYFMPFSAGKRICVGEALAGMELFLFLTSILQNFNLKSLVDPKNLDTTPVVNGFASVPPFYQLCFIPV
Cytochrome P450 2D6 (Homo sapiens), sequence (P10635 whole entry, looked up): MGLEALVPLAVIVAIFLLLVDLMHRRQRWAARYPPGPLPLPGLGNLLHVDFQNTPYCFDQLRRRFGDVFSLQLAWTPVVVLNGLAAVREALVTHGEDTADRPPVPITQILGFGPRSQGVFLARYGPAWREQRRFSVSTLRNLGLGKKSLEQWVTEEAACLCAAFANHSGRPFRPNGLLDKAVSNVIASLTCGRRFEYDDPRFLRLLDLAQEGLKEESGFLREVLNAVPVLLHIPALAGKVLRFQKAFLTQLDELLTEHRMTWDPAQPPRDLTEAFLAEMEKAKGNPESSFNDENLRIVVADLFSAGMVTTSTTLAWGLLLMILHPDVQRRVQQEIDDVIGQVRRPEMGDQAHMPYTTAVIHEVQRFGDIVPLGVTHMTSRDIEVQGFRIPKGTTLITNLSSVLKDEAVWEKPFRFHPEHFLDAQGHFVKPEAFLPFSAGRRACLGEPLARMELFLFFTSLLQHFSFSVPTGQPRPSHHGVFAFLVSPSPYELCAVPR
Cytochrome P450 3A4 (Homo sapiens), sequence (P08684 whole entry, looked up): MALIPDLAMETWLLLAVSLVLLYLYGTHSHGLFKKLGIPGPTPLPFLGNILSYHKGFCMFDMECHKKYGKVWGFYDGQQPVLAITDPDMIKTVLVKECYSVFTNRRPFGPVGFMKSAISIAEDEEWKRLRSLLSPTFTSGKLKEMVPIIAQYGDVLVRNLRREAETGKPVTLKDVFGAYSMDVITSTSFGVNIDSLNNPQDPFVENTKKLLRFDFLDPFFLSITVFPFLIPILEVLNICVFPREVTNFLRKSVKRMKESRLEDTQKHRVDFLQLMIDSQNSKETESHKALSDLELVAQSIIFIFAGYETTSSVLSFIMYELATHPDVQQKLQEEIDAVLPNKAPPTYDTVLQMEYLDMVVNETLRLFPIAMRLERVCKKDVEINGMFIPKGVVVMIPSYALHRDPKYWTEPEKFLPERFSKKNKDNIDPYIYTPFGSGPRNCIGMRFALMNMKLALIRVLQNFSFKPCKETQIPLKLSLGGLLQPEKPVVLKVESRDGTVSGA

Consider `CCCCCCCC/C=C/CCCCCCCC(=O)O`, for which the call in [1], in assay [7], in assay [10] and in [11] was inactive. The Potency result in assay [2], in assay [4] and in assay [9] was “inactive” in each case. Also, the Potency in assay [3] is 11.2 µM (active); in assay [5], 14.1 µM (active); in assay [6], 3.55 µM (active). In addition, the max response in [8] is -3.39%.

Turning to `NNCCc1ccc(NC(=O)CCCc2ccccc2)cc1`, in assay [2], the Potency result was “inactive”.

Take `O=C(O)CCN(O)C(=O)CCCCCCCCC1CC1`: in assay [2], the Potency result is “inactive”.

For `Fc1ccc(N2CCN(c3nc4ccccc4c4nc(-c5cccnc5)nn34)CC2)cc1`, in assay [2], the Potency result is “inactive”.

In the case of `O=C(c1cccc(Br)c1)N1CCC(N2CCCC2)CC1`, in assay [2], the Potency result was “inactive”.

Turning to `C=C1CC[C@H]2C[C@@H]1C2(C)C`, the call in assay [1], in [7], in [14], in [10] and in assay [11] was inactive. In addition, the Potency entry in assay [12], in assay [4], in assay [5], in [6], in [13] and in assay [9] was “inactive” each time. For the same molecule, the max response in assay [8] was 0.51%.
